In all, about 360,000 compounds went through this assay and about 4,600 (1.3%) were called active. Only a selection was taken, and actives are over-represented in it overall. Values without a mark were called inactive.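 The calls were made as follows: active = percent inhibition above its own plate's cutoff, namely the mean of that plate's compound wells plus 3 SD; inactive = the rest.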
biological target: Muscarinic acetylcholine receptor M1 (Homo sapiens) (UniProt P11229); test: human M1 muscarinic receptor antagonists, primary screen, CHO-K1 cells, Fluo-8 calcium fluorescence, 1536-well (AID 588852); conditions: CHO-K1 hM1, Fluo-8 calcium fluorescence, ACh EC80 antagonist; at 3 µM; hits give high values;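 also: peak over basal fluorescence ratio during 140 s after agonist addition; 0% = ACh EC80 plus DMSO and 100% = DMSO alone without agonist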
Sequence (P11229 whole entry, looked up): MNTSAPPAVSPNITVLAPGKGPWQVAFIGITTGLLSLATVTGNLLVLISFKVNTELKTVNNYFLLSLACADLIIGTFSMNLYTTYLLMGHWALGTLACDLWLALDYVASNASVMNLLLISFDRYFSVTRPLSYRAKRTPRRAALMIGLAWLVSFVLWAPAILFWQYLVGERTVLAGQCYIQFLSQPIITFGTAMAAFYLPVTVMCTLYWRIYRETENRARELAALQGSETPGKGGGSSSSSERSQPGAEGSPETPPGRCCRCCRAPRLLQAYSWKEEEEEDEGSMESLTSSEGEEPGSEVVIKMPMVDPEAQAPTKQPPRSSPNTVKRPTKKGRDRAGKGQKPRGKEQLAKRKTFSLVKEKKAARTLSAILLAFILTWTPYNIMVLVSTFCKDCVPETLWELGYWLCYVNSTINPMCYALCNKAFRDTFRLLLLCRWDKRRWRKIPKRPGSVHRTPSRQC

SMILES | inhibition
CC(C)(C)c1ccc(CCC2OCC(CN3CCOCC3)O2)cc1 (centres undefined) | -5.48%
COc1ccc(-c2cnc3c(c2)C(=O)N([C@H](C)CO)C[C@@H](C)[C@H](CN(C)Cc2ccccc2)O3)cc1 | 79.4% (active)
S=C(NCCCc1cnc[nH]1)NCCCN(Cc1ccc(Cl)c(Cl)c1)c1ccc(Br)cn1 | 0.91%
COCCCNC(=O)CN1C(=O)CSc2ccc(S(=O)(=O)N3CCOCC3)cc21 | -6.65%
CCNC(=O)C1(C)CCCN(C(=O)c2c(C)noc2C)C1 (centres undefined) | -8.22%
Cc1ccc(S(=O)(=O)c2nc(NCCCn3ccnc3)sc2Cl)cc1 | 29.2% (active)
NCCCNC(=S)NCCCN(Cc1ccc(Cl)cc1)c1ccc(Br)cn1 | -0.49%
Cc1c(CN2CCC(C)CC2)c(=O)n(-c2ccccc2)n1C | 8.27%
CC(C)Oc1cc(F)ccc1-c1cc(C(=O)Nc2cccc(Cl)c2)[nH]n1 | 24.4%
COc1cccc(CNc2nc(NCc3cccs3)nc3ccsc23)c1 | 51.9% (active)
Cc1ccc2cc3cc(C(=O)N4CCCCCC4)oc3nc2c1 | -17.6%
CC(=O)N1CCOc2ccc(S(=O)(=O)N3CCC(C(=O)Nc4ccccc4F)CC3)cc21 | -13.2%
COC(=O)[C@]1(S(=O)(=O)c2ccccc2)C[C@@H]2ON=C(c3ccc(OC)cc3)[C@@H]2C1 | -7.9%
CCc1ccc([C@@H]2CC(=O)[C@@H]3CN(S(=O)(=O)c4ccc(C)cc4)[C@H](c4ccc(Cl)cc4)C[C@@H]3N2S(=O)(=O)c2ccc(C)cc2)cc1 | -3.63%
COc1cc(C(=O)N(C)Cc2cccc(OC)c2OC)ccc1OCC(=O)Nc1cccc(C(F)(F)F)c1 | 5.88%
COc1ccc(C(=O)OCC(=O)NCCCc2ccccc2)cc1OC | -14.8%
CCSC1=NCCN1S(=O)(=O)c1ccc(F)cc1 | 7.85%
Cc1cc(OCCN2CCCC2)ccc1C(C)C | -3.45%
O=C(COc1ccccc1)Nc1nonc1NC(=O)COc1ccccc1 | 3.1%
CCCC[C@@H]1CN=C(N)N1CCc1cccc(F)c1 | 18.6%
CCCCNC(=O)CSc1nc2ccc(NC(=O)CSc3nnc(N)s3)cc2s1 | -9.73%
CNC[C@H]1OCc2cnnn2CCCC(=O)N([C@H](C)CO)C[C@@H]1C | -31.6%
O=C(NC(Cc1ccc(O)cc1)C(=O)O)/C(=C/c1ccccc1)NC(=O)c1ccccc1 (centres undefined) | -14.6%
CC(C)c1cccc(C(C)C)c1Nc1cn[nH]c1 | -0.55%
CN(C)CCCCCN(C)Cc1cc2ccccc2o1 | -3.73%
Cc1ccc(-c2ccc(=O)n(Cc3ccc(F)cc3Cl)n2)cc1 | -14.4%
COc1ccc(C(=O)NN2C(=O)C3C(c4ccccc4)C=CC(c4ccccc4)C3C2=O)cc1 (centres undefined) | 27.3% (active)

SMILES | inhibition
Cn1c(SCC(=O)N2CCCCC2)nc2c(c1=O)SCC2 | 17.4%
Cc1ccc2cc(C)c(N3CCC(C)CC3)nc2c1 | 1.39%
COc1ccc(C(=O)OCC(=O)c2ccc(C)c(S(=O)(=O)N3CCOCC3)c2)cc1OC | 42% (active)
CC#CC[N+](C)(C)CCCCCC | -12.7%
Cc1ccc(-n2ncc3c2CCCC3NC(=O)c2cnccn2)cc1C (centres undefined) | -17.9%
CN(C)c1ccc(/C=C2\NC(=S)N(Cc3ccccc3)C2=O)cc1 | 68.3% (active)
c1ccc(Cc2c(-c3ccco3)nc3c4ccccc4ccn23)cc1 | -25.9%
COc1ccc(CNC(=O)C(c2ccc(O)cc2)N(Cc2ccco2)C(=O)c2snc(C(N)=O)c2N)cc1 (centres undefined) | 34.8% (active)
O=C(C1CCC1)N1CCc2cc(S(=O)(=O)NCc3cccnc3)ccc21 | -15.2%
Nc1nc2cc(Cl)ccc2n1N | -2.44%
COc1ccc(-c2cc(NC(C)=O)c3ncc(-c4cc(OC)c(OC)c(OC)c4)n3c2)cn1 | -10.3%
CCc1cc2c(SCC(=O)Nc3ncc(Cl)c(C)c3Cl)ncnc2s1 | 3.21%
CCN(Cc1ccccc1)C(=O)CN1C(=S)NC(C)(C)CC1C (centres undefined) | -5.27%
Cc1ccc(S(=O)(=O)N2CCOCC2)cc1C(=O)NCc1ccc(F)cc1 | 9.1%
O=C(Nc1cccc2ccccc12)c1[nH]c(-c2ccccc2)c2c1C(=O)N(C1CC1)C2=O | -24.4%
O=C(Nc1ccc(S(=O)(=O)Nc2nccs2)cc1)c1cc(-c2ccncc2)nc2ccccc12 | -10.5%
O=C1C2C3C=CC(C3)C2C(=O)N1c1ncc([N+](=O)[O-])s1 (centres undefined) | -4.85%
Cc1ccc(NC(=O)C(C)c2cccc(C(=O)c3ccccc3)c2)cc1 (centres undefined) | 28.2% (active)
CSc1ccc(CNC(=O)C2(C)CCCN2C)cc1 (centres undefined) | -11.7%
CCCCNC(=O)c1nc(C2CCN(S(=O)(=O)c3ccc(F)c(F)c3)CC2)oc1-c1cccc(C(F)(F)F)c1 | -12%
O=C(CSc1nc2ccccc2c(=O)n1CCCO)NC1CC1 | -2.1%
COCCn1c(=S)[nH]c2cc(C(=O)NCCc3ccc(OC)c(OC)c3)ccc2c1=O | -6.48%
COc1ccc(-c2cc3c(c4c2ccn4C)C2CCC3C2)cn1 (centres undefined) | 3.78%
O=C(NCC1CCCO1)c1cc2c([nH]c3ccccc32)c(-c2ccc(F)cc2)n1 (centres undefined) | 42.6% (active)
COc1ccc(C2c3c(C)nn(-c4ccccc4)c3NC(=O)N2c2ccccc2)cc1 (centres undefined) | -12.4%
O=S1(=O)CC(N2CCN(CCO)CC2)CN1C1CCCC1 (centres undefined) | -4.22%
CCOc1ccc(CCNC(=O)COC(=O)C2CCN(c3ccc(C(F)(F)F)cn3)CC2)cc1OCC | 38.9% (active)

— PubChem BioAssay AID588852 (The Scripps Research Institute Molecular Screening Center, 2011)
